H9c2 TAG inh – triacylglycerol accumulation inhibition. 0.66% of 230,000 active. AID 651582. inhibition, % at 12.5 µM. H9c2 cells, Nile Red lipid (TAG) fluorescence; cells loaded with 200 µM oleic acid;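 active = pattern-corrected inhibition of lipid staining of at least 50% with the nuclear-stain viability signal not falling by more than 50%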;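 also: 0% = DMSO wells and 100% = triacsin C control wells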
aDG glyco up – alpha-DG glycosylation activation. activation, % at 10 µM. 0.22% of 360,000 active. Pro5-aDG cells, alpha-DG glycosylation AlphaScreen (IIH6); 0% Pro5, 100% B10-LARGE cell signal. AID 624168;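 active = activation of at least 8% versus controls, or a plate z-score of at least 8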;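 also: Pro5 are CHO cells carrying HIG-tagged alpha-DG that lacks glycosylation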
FAS TE block – FAS thioesterase (human) inhibition; P49327; 0.67% of 360,000 active; recombinant FAS-TE, OMFH fluorogenic substrate, fluorescence endpoint; AID 602261; inhibition, % at 15 µM;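 active = compounds whose normalised, plate-corrected inhibition of enzyme fluorescence in the single-dose primary screen is 50% or more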;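 also: 0% = DMSO with enzyme and 100% = substrate without enzyme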
Target sequence (P49327 whole entry, looked up): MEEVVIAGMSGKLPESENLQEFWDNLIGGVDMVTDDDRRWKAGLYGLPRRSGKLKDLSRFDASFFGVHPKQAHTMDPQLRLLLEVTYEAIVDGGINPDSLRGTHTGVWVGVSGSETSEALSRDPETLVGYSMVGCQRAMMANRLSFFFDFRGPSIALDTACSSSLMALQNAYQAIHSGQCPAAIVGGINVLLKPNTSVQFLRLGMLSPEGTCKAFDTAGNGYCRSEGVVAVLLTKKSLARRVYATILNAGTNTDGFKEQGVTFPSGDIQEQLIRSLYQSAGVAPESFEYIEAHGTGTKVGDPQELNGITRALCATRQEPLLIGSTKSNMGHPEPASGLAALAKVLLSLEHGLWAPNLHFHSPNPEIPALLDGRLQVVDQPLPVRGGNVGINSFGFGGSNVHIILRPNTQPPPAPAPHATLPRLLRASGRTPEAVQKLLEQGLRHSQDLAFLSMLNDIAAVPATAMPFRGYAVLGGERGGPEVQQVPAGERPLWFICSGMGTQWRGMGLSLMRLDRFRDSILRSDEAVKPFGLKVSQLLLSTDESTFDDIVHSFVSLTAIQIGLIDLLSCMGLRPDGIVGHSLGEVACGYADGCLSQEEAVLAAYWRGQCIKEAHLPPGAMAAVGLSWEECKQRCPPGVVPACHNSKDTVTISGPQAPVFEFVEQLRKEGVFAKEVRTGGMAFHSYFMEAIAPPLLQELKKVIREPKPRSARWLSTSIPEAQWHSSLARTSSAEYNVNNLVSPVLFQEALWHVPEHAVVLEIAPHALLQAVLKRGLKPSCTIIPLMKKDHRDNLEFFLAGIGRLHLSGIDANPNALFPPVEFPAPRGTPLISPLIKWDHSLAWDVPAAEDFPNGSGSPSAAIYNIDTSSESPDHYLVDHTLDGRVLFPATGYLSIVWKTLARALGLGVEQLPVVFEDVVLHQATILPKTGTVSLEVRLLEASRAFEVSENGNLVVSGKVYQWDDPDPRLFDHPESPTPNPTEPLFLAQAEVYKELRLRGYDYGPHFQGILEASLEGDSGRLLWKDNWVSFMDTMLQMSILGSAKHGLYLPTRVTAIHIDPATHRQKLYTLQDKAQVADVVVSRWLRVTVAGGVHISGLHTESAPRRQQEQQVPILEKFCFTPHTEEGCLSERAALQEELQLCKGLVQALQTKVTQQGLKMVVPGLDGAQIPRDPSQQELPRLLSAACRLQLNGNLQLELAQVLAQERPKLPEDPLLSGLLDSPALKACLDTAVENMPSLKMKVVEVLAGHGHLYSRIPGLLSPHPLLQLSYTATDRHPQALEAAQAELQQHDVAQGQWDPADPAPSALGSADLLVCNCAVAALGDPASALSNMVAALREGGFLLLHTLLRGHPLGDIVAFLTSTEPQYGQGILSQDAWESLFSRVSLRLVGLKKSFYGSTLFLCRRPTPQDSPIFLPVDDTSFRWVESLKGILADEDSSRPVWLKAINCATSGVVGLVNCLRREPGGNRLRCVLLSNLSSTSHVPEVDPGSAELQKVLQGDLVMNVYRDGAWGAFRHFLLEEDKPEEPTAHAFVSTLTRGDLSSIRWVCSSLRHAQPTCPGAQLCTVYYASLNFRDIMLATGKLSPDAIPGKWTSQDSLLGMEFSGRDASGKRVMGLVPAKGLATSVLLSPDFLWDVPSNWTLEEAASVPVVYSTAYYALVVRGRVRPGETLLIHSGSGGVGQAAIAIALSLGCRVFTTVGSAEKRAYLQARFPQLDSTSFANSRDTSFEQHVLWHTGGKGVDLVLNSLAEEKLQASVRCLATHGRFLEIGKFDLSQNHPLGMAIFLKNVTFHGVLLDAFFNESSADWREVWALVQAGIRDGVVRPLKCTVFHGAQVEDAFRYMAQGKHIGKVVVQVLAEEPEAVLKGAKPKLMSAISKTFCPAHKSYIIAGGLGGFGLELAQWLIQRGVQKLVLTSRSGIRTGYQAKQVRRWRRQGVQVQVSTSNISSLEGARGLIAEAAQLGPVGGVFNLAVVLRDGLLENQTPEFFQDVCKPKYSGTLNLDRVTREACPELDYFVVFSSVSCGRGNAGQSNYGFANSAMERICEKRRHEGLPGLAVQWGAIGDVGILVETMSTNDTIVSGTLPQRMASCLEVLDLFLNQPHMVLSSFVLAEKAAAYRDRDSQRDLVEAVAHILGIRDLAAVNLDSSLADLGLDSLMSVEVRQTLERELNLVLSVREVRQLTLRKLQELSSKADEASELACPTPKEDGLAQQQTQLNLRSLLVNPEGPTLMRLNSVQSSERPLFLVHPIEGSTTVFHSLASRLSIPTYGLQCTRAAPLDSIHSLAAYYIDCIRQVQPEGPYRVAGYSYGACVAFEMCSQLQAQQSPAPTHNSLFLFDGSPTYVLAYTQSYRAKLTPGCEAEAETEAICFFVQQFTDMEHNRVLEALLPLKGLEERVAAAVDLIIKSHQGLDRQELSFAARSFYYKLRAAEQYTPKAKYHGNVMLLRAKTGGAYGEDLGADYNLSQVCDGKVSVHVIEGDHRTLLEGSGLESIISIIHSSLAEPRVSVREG
m-calpain inh – blocks pig calpain II enzyme activity; AID 1236; purified calpain II, fluorogenic peptide substrate, 30 min; inhibition, % at 16 µM; 0.37% of 220,000 active;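 active = inhibition above about 50%, limit read from the data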
MIN6 prolif – inducers of beta-cell replication in MIN6 cells. AID 2380. 0.29% of 330,000 active. MIN6 cells proliferation, ATPlite luminescence, 48 h; cells starved in 0.2% serum; 100% = growth in 10% serum. proliferation, % at 10 µM;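 active = compounds whose signal lies at least 3.5 SD above the mean of all wells on their plate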;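 also: 0% = DMSO-treated cells in low-serum medium and 100% = 10% serum control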
H9c2 protect – protects H9c2 cardiomyocytes from peroxide injury | H2O2 injury protection, ATPLite, 2 h | protection from H2O2 cell death, % at 20 µM | 0.63% of 360,000 active | AID 588492;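 active = compounds giving at least 50% protection of heart cells from peroxide-induced death in the single-dose screen, raw or plate-pattern-corrected value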;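 also: 0% = DMSO wells with peroxide and 100% = DMSO wells without peroxide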
FAS-TE conf – confirmation of human fatty acid synthase thioesterase inhibitors; shares compounds with FAS TE block; recombinant FAS-TE, OMFH fluorogenic substrate, fluorescence; inhibition, % at 15 µM; 45% of 2,300 active;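 active = compounds inhibiting the enzyme by at least 50% at 15 µM in any one of the replicates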;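 also: 0% = enzyme with DMSO only and 100% = wells lacking enzyme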
* hit, by the source's call. Only some compounds are listed: those with a hit (about 2.3% of all), similar ones and a draw of the others.

Cc1ccc(CN2CC(=O)N3[C@H]4c5cc(Cl)ccc5OC[C@@H]4[C@H](c4ccccc4)[C@]3(C)C2=O)cc1 was read as H9c2 TAG inh -7, aDG glyco up 0, FAS TE block 84*, MIN6 prolif -7, H9c2 protect -7 and FAS-TE conf 17.
For O=C(NCc1cccc(F)c1)c1cccc2c1C(=O)c1ccc(N3CCCC3)cc1S2(=O)=O the results were H9c2 TAG inh -1, aDG glyco up 0, FAS TE block -119, MIN6 prolif -3 and H9c2 protect 16.
For Oc1c(Br)cc(Cl)cc1C=Nc1ccc(N2CCOCC2)cc1 the results were aDG glyco up 0, FAS TE block -3, m-calpain inh 22, MIN6 prolif -4 and H9c2 protect 48.
COc1cccc(C2=NN(C(=O)C3CC3)C(O)(C(F)(F)F)C2)c1 (centres undefined) was read as H9c2 TAG inh -7, aDG glyco up 0, FAS TE block -4 and H9c2 protect -9.
Cc1nc(N2CCN(c3ccccn3)CC2)c2c(C)c(C(=O)Nc3c(F)cc(F)cc3Br)sc2n1 was read as aDG glyco up 0, FAS TE block 47, MIN6 prolif -6 and H9c2 protect 17.
For Cc1cccc(C)c1N1CCN(c2nc(N(C)C)oc(=O)c2C#N)CC1 the results were aDG glyco up 0, FAS TE block 56*, m-calpain inh 7, MIN6 prolif -3, H9c2 protect -3 and FAS-TE conf 17.
For COc1ccc(COc2ccc3c(C)cc(=O)oc3c2)cc1 the results were H9c2 TAG inh -2, aDG glyco up 0, FAS TE block 29, MIN6 prolif -2 and H9c2 protect -3.
Screening O=C1c2ccccc2C(=O)N1CCC1(O)C(c2ccccc2)=Nc2ccccc21 (centres undefined) returned H9c2 TAG inh -12, aDG glyco up 0, FAS TE block -5 and H9c2 protect 35.
Screening Cc1cccn2c(=O)c(/C=C(\C#N)C(=O)NCc3ccco3)c(N3CCCCCC3)nc12 returned H9c2 TAG inh -6, aDG glyco up 0, FAS TE block 53*, m-calpain inh -12, MIN6 prolif -2, H9c2 protect 13 and FAS-TE conf 48.
`c1ccc(OCc2nc(-c3cccs3)no2)cc1` gave aDG glyco up 0, FAS TE block 5, m-calpain inh 26, MIN6 prolif 1 and H9c2 protect -9.
Screening CCN(CC)S(=O)(=O)c1ccc(N2CCOCC2)c(NC(=O)C(=O)c2c(-c3ccccc3)cc3ccccn23)c1 returned H9c2 TAG inh 1, aDG glyco up -1, FAS TE block 54*, m-calpain inh -55, MIN6 prolif 2, H9c2 protect 11 and FAS-TE conf 34.
Cc1cc(NC(=O)CS(=O)(=O)c2cn(Cc3cccc(Cl)c3)c3ccccc23)no1 was read as H9c2 TAG inh 0, aDG glyco up 0, FAS TE block 12 and H9c2 protect -20.
O=S(=O)(NCc1ccccc1)[C@@H]1CC2C=CC1C2 (some centres undefined) was read as H9c2 TAG inh 5, aDG glyco up 0, FAS TE block -6, MIN6 prolif 0 and H9c2 protect 7.
`O=[N+]([O-])c1cccc(-c2ccc(SCc3cccnc3)nn2)c1` gave H9c2 TAG inh -10, aDG glyco up 0, FAS TE block 53*, m-calpain inh 17, MIN6 prolif -2, H9c2 protect -1 and FAS-TE conf 58*.
COc1ccc(C(C(=O)NC2CCCC2)N(C(=O)c2snc(-c3ccc(F)cc3)c2N)c2ccc(OC)cc2)cc1 (centres undefined) was read as aDG glyco up 0, FAS TE block 59*, m-calpain inh -227, MIN6 prolif -1, H9c2 protect -8 and FAS-TE conf 27.
O=C(Cc1c[nH]c2ccccc12)N/N=C/c1ccccc1O was read as H9c2 TAG inh 19, aDG glyco up 0, FAS TE block 7, m-calpain inh -90, MIN6 prolif -6 and H9c2 protect 48.
